Structures are written as SMILES. “And” between values parts separate entries of the source, which are not always exact repeats. Equal values may be shown once. Results filed as inconclusive are left out. The source made the active and inactive calls. Unless noted, calls follow the shape of the full dose curve.

These results are taken from PubChem BioAssay (Tox21).

Experiment [1] is described as follows: Nuclear factor erythroid 2-related factor 2/antioxidant responsive element (Nrf2/ARE) small molecule agonists: luciferase reporter gene qHTS assay in human keratinocytes (AID 1919969). Also: nearly all actives have a fitted effect of over 35% in size. Also: potency is read from the fitted curve at half-maximal effect.
The target of experiment [2] is Gonadotropin-releasing hormone receptor (Homo sapiens) (UniProt P30968). Briefly: Human gonadotropin-releasing hormone receptor (GnRHR) small molecule agonists, calcium flux assay in GnRHR-HEK293 cells (AID 1920063). Also: nearly all actives have a fitted effect of over 35% in size. In outline: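 HEK293 cells stably expressing human GnRHR were dye-loaded for 1 h at 37 C. Compound was added in agonist mode and fluorescence (Ex/Em 480/540) recorded kinetically for 3 min. Fifteen concentrations, triplicates.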

The target in experiment [3] is KiSS-1 receptor (Homo sapiens) (UniProt Q969F8). The experiment in a line: Human kisspeptin (KISS1R) small molecule agonists, calcium flux assay in KISS1R-HEK293 cells (AID 1920064; active = well fitted activation curve with a large enough effect in the repeat runs). In outline:
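HEK293 cells stably expressing human KISS1R were loaded with calcium dye for 1 h at 37 C, then given compound; fluorescence (Ex/Em 480/540) was read kinetically for 3 min. Fifteen concentrations, triplicate.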

Experiment [4] in a line: G protein-coupled receptor (GPCR) small molecule agonists, calcium flux assay: HEK293 wild type cell line counter screen (AID 1920065). The method in brief: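 Wild-type HEK293 cells plated 18 h, loaded with calcium dye 1 h at 37 C, then compounds added in agonist mode (ATP as positive control). Kinetic fluorescence Ex/Em 480/540 recorded 3 min at 1 sec intervals; 15 concentrations, triplicate.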

Experiment [5] can be described thus: p53 small molecule agonists, cell-based qHTS assay with human liver microsomes (AID 1963577).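 Also: p53 response element beta-lactamase reporter cells with liver microsomes plus NADPH.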 In outline:
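16 h, 37 C exposure of p53RE-bla cells to compounds with human liver microsomes and NADPH (0.5 mg/mL final each); detection via LiveBLAzer mixture, 2 h dark at room temperature.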

Experiment [6] is described as follows: p53 small molecule agonists, cell-based qHTS assay with human liver microsomes: qHTS cell viability counter screen (AID 1963579). Also: nearly all actives have a fitted effect of over 45% in size. Also: potency is read from the fitted curve at half-maximal effect. In outline:
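In this multiplexed counter screen, the reporter plates were subsequently treated with CellTiter-Glo so that cell viability, reflected by luminescence, could be recorded for p53RE-bla cells dosed 16 h with compounds under microsomal activation (HLM and NADPH).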

Experiment [7] can be described thus: p53 small molecule agonists, cell-based qHTS assay with rat liver microsomes: qHTS cell viability counter screen (AID 1963580). Also: nearly all actives have a fitted effect of over 45% in size. The method in brief: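 HCT-116 p53RE-bla, 4,000 cells/well, 5 h pre-incubation; cpd + rat liver microsomes 0.5 mg/mL + NADPH 0.5 mg/mL (final); 16 h, 37 C; CellTiter-Glo, 30 min RT; luminescence.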
Experiment [8] is described as follows: p53 small molecule agonists, cell-based qHTS assay: qHTS cell viability counter screen (AID 1963581). Also: nearly all actives have a fitted effect of over 45% in size. The method in brief:
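p53RE-bla HCT-116 cells, compounds added 5 h after plating and incubated 16 h at 37 C. Cytotoxicity measured in the same wells as intracellular ATP by CellTiter-Glo luminescence after 30 min at room temperature.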

A short description of experiment [9]: p53 small molecule agonists, cell-based qHTS assay (AID 1963582; active = well fitted activation curve with a large enough effect in the signal ratio in the repeat runs, not every such curve was filed as active; the % refers to the signal ratio). In outline:
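p53RE-bla reporter cells, compounds added in DMSO after 5 h plating, incubated 16 h at 37 C. Beta-lactamase read via 2 h room-temperature LiveBLAzer B/G FRET substrate, fluorescence intensity.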

For experiment [10], the target named is 5-hydroxytryptamine receptor 2A (Homo sapiens) (UniProt P28223). The experiment in a line: 5-hydroxytryptamine receptor 2A (HTR2A) small molecule antagonists, cell-based qHTS assay (AID 1963586). Also: nearly all actives have a fitted effect of over 45% in size. The method in brief:
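Antagonist-mode intracellular calcium assay: DOI (4 nM) added after 5 min compound pre-incubation at room temperature to dye-loaded HTR2A-CHO cells. Fluorescence followed for 3 min, sampled every second.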

Experiment [11] has the same target. Briefly: 5-hydroxytryptamine receptor 2A (HTR2A) small molecule agonists, cell-based qHTS assay (AID 1963587). Also: nearly all actives have a fitted effect of over 30% in size. Also: potency is read from the fitted curve at half-maximal effect. The method in brief:
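Kinetic calcium-flux fluorescence (2 min, 1 sec intervals) after compound addition in agonist mode. HTR2A-CHO cells were cultured 18 h, then dye-loaded 1 h at 37 C.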

Experiment [12] has as its target Muscarinic acetylcholine receptor M1 (Homo sapiens) (UniProt P11229). The experiment in a line: Cholinergic receptor muscarinic 1 (CHRM1) small molecule antagonists, cell-based qHTS assay (AID 1963588). Also: nearly all actives have a fitted effect of over 40% in size. In outline: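 CHRM1-CHO calcium-flux assay, antagonist mode. Cells were seeded 18 h, dye-loaded 1 h at 37 C and given compound for 5 min at RT, then acetylcholine was added at 50nM. FDSS fluorescence was read 3 min; 15 concentrations, three runs.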

Experiment [13] shares this target. The experiment in a line: Cholinergic receptor muscarinic 1 (CHRM1) small molecule agonists, cell-based qHTS assay (AID 1963589). Also: nearly all actives have a fitted effect of over 35% in size. In outline: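 CHO cells stably expressing human CHRM1 were loaded with calcium dye for 1 h at 37 C, then compound was added in agonist mode. Intracellular calcium fluorescence was followed kinetically at 1 s intervals. Fifteen concentrations were tested in three independent runs.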

A short description of experiment [14]: cAMP Responsive Elements (CRE) small molecule agonists, cell-based qHTS assay (AID 1963590). The method in brief:
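CRE-bla HEK 293T cells, 2,000/well in DMEM with 10% dialyzed FBS and 25 mM HEPES, pre-incubated 18 h at 37 C, then exposed to compound 3 h at 37 C. Beta-lactamase reporter read with LiveBLAzer B/G FRET substrate after 2 h at room temperature.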

Experiment [15] in a line: cAMP Responsive Elements (CRE) small molecule antagonists, cell-based qHTS assay (AID 1963591; active = well fitted inhibition curve with a large enough effect in the signal ratio in the repeat runs, not every such curve was filed as active; the % refers to the signal ratio; also: potency is read from the fitted curve at half-maximal effect). In outline:
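CRE-bla HEK293T cells plated 18 h, then given compound plus NKH477 at 0.25 uM final for 3 h at 37C. Beta-lactamase reporter read with LiveBLAzer B/G FRET substrate after 2 h at room temperature.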

In experiment [16] the target is Beta-2 adrenergic receptor (Homo sapiens) (UniProt P07550). The experiment in a line: Adrenergic beta2 receptor (ADRB2) small molecule antagonists, cell-based qHTS assay (AID 1963592). Also: series mostly up to about 92 µM; nearly all actives have a fitted effect of over 50% in size. In outline:
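Cells (CHO, stable ADRB2 overexpression) incubated 18-20hr at 37C; compounds added from DMSO; agonist mix (1nM isoproterenol, 100uM IBMX, 25uM Ro-20-1724) added; 0.5hr RT; d2-cAMP and anti-cAMP-cryptate added; 1hr RT; 665/615 nm read.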

Experiment [17] addresses D(2) dopamine receptor (Homo sapiens) (UniProt P14416). Briefly: Dopamine D2 receptor (DRD2) small molecule agonists, cell-based qHTS assay (AID 1963594). Also: nearly all actives have a fitted effect of over 35% in size. In outline: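 cAMP accumulation in DRD2-HEK293 cells measured by HTRF after 1 h detection; compounds added 10 min before NKH477 (200nM […]) forskolin-analogue stimulation, 30 min at room temperature, with Ro20-1724 present at 0.1 mM final.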

For experiment [18] the target is unchanged. The experiment in a line: Dopamine D2 receptor (DRD2) small molecule antagonists, cell-based qHTS assay (AID 1963595; active = well fitted inhibition curve with a large enough effect in the signal ratio in the repeat runs, with a control signal flat; the % refers to the signal ratio). In outline: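 DRD2-HEK293; 0.1 mM Ro20-1724; cpd 10 min RT; NKH477 200 nM + quinpirole 12 nM, 30 min RT; HTRF cAMP (cAMP-d2/anti-cAMP cryptate), 665/620 nm ratio after 1 h.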
Experiment [19] can be described thus: p53 small molecule agonists, cell-based qHTS assay with rat liver microsomes (AID 1963578). In outline:
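With rat liver microsomes and NADPH present (0.5 mg/mL final each), p53RE-bla cells are treated with compound for 16 h at 37 C. LiveBLAzer detection mixture is then applied for 2 h at room temperature in the dark.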

For experiment [20], the target named is Beta-2 adrenergic receptor (Homo sapiens) (UniProt P07550). Briefly: Adrenergic beta2 receptor (ADRB2) small molecule agonists, cell-based qHTS assay (AID 1963593).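 Also: CHO cells stably overexpressing human ADRB2.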 In outline: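 CHO cells stably over-expressing ADRB2 were plated overnight at 37C, then dosed with compounds plus a stimulation mix containing 100uM IBMX and 25uM Ro-20-1724 for 0.5hr at room temperature. cAMP was measured by HTRF competition, 1hr.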
Sequence of Beta-2 adrenergic receptor (Homo sapiens) (P07550 whole entry, looked up): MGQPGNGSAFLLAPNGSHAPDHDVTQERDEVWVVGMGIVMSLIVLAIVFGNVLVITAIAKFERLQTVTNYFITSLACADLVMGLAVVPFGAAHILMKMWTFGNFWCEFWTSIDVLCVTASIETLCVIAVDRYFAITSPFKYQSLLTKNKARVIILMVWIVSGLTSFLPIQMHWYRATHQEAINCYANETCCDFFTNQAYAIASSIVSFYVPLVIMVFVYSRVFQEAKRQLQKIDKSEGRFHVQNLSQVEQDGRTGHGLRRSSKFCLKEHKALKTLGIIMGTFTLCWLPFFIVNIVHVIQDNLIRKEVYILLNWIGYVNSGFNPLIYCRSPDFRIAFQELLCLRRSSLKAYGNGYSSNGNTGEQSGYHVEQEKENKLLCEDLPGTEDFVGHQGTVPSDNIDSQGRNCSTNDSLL

Sequence of Muscarinic acetylcholine receptor M1 (Homo sapiens) (P11229 whole entry, looked up): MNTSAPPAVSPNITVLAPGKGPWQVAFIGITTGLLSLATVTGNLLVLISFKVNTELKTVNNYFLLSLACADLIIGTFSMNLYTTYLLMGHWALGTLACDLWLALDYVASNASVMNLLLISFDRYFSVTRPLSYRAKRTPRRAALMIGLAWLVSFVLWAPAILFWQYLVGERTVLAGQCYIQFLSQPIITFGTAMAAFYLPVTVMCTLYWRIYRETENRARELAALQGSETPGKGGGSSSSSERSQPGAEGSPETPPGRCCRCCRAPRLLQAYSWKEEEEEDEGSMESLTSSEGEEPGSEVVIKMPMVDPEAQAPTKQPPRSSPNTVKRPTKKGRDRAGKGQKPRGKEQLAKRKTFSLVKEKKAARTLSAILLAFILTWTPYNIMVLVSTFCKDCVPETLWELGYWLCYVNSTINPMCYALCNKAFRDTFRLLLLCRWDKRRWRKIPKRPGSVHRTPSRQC
Sequence of KiSS-1 receptor (Homo sapiens) (Q969F8 whole entry, looked up): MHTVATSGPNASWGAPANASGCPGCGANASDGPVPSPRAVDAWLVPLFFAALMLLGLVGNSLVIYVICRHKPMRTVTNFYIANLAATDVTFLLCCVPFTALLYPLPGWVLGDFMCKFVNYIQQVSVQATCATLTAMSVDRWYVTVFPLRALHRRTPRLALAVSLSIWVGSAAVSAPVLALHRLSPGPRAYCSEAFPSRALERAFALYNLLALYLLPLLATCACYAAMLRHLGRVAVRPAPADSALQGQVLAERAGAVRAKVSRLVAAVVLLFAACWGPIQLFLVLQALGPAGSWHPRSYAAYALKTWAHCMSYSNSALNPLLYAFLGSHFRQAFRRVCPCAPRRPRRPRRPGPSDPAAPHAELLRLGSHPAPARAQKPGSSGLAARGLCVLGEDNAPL
Sequence of Gonadotropin-releasing hormone receptor (Homo sapiens) (P30968 whole entry, looked up): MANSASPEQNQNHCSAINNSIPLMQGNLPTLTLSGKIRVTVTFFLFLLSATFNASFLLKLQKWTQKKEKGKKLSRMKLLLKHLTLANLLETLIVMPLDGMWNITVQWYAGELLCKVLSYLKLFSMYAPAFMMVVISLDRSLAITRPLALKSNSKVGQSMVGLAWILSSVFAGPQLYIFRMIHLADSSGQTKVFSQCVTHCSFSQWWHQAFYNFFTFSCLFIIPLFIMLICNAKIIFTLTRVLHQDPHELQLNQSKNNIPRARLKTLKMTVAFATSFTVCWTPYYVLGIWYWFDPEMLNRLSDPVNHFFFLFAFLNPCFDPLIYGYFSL
Sequence of D(2) dopamine receptor (Homo sapiens) (P14416 whole entry, looked up): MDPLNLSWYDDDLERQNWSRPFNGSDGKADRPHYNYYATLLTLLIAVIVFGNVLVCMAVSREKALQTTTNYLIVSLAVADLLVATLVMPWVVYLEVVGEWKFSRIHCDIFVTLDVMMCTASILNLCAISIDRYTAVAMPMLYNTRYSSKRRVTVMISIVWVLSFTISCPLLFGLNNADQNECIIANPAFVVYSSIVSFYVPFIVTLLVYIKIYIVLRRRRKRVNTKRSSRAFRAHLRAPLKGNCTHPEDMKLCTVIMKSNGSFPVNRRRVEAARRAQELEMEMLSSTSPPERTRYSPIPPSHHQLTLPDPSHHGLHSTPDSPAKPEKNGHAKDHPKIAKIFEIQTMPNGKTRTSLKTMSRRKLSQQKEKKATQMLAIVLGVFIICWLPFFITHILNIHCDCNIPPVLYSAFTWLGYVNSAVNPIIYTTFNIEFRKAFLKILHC
Sequence of 5-hydroxytryptamine receptor 2A (Homo sapiens) (P28223 whole entry, looked up): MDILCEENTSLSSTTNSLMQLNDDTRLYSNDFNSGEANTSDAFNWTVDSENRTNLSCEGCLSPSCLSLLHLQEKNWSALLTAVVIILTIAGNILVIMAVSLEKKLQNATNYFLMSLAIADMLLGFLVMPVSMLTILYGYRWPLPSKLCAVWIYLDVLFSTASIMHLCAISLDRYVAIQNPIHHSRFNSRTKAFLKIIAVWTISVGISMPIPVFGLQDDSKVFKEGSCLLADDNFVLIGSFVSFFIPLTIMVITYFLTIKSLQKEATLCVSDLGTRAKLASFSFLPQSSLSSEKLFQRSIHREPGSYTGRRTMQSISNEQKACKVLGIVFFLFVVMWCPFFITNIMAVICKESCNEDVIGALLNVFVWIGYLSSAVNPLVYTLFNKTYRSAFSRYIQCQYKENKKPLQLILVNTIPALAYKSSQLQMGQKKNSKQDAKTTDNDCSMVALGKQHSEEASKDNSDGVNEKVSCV

For the compound `O=[N+]([O-])c1ccc(NCCO)c(OCCO)c1`, the Potency entry in [1], in experiment [2], in experiment [3], in [4], in experiment [5] and in [6] was “inactive” throughout. Besides, the Potency result in experiment [7], in [8], in experiment [9], in [10], in [11] and in experiment [12] was “inactive” throughout. Moreover, the Potency entry in [13], in experiment [14], in experiment [15], in experiment [16], in experiment [17] and in [18] was “inactive” throughout.
Consider `CCCCCOc1ccccc1/C(=C\SC)n1ccnc1`, for which the Potency in [1] is 5.96 µM (active). Also, the Potency result in experiment [2], in [3], in [4], in [5], in experiment [19] and in [7] was “inactive” throughout. Besides, the Potency result in experiment [10], in experiment [11], in experiment [12], in experiment [13], in experiment [16] and in [20] was “inactive” each time. Also, the Potency entry in experiment [17] and in experiment [18] was “inactive” throughout.
As to `CC/C=C\C/C=C\C/C=C\CCCCCCCC(=O)OC`, the Potency in experiment [1] was 27.3 µM (active). Also, the Potency entry in [2], in experiment [3], in experiment [4], in [5], in experiment [19] and in experiment [10] was “inactive” in each case. Besides, the Potency entry in [12], in [13], in experiment [15], in [16], in [20] and in experiment [17] was “inactive” in each case.
Turning to `CN(C)c1ccc(N=Nc2ccccc2C(=O)O)cc1`, the Potency in experiment [1] was 61.1 µM (active). The Potency entry in experiment [2], in experiment [3], in [4], in experiment [5], in experiment [19] and in [7] was “inactive” each time. In addition, the Potency entry in experiment [10], in experiment [11], in experiment [12], in experiment [13], in experiment [16] and in [18] was “inactive” in each case.
On to `C(=C(c1ccccc1)c1ccccc1)c1ccccc1`, for which the Potency in experiment [1] is 27.3 µM (active). For the same compound, the Potency result in [2], in [3], in experiment [4], in [5], in experiment [19] and in experiment [6] was “inactive” throughout. Also, the Potency result in experiment [10], in [11], in experiment [12], in experiment [13], in experiment [14] and in experiment [15] was “inactive” in each case. The Potency entry in [16], in experiment [17] and in [18] was “inactive” in each case.
Consider `c1cc(OCC2CO2)cc(OCC2CO2)c1` (centres undefined), for which, in experiment [1], the Potency is 24.1 µM (active). In addition, the Potency entry in experiment [2], in experiment [3], in [4], in experiment [5], in [19] and in experiment [7] was “inactive” throughout. Also, the Potency result in experiment [10], in experiment [11], in [12], in [13], in [17] and in [18] was “inactive” each time.
Turning to `CCCCC(CC)CN1CN(CC(CC)CCCC)CC(C)(N)C1` (centres undefined), the Potency result in experiment [1], in [2], in experiment [3], in experiment [4], in experiment [5] and in [19] was “inactive” in each case. Moreover, the Potency result in experiment [7], in experiment [8], in experiment [9], in experiment [12], in experiment [13] and in [15] was “inactive” throughout. Besides, the Potency result in experiment [16], in experiment [17] and in [18] was “inactive” each time.
In the case of `CCCCCCCOC(=O)c1ccc(O)cc1`, the Potency result in experiment [1], in experiment [2], in experiment [3], in experiment [4], in [5] and in experiment [19] was “inactive” each time. In addition, the Potency entry in experiment [9], in experiment [10], in experiment [12], in experiment [13], in experiment [16] and in experiment [20] was “inactive” throughout. Further, the Potency result in experiment [17] is “inactive”. Besides, the Potency was 36.4 µM (active) in [6]; 38.9 µM (active) in experiment [11]; 38.6 µM (active) and 45.2 µM (active) in experiment [15].
